In PubChem BioAssay (NCATS) one finds Potency and outcome data, which are given here for 17 compounds.

Results filed as inconclusive are left out. Entries that show only a call come without a potency. Active and inactive are the calls of the source. Unless noted, the call rests on the fitted dose curve; in most records, active means well fitted curve in the direction sought with a large enough effect; inconclusive means small, poorly fitted or top-dose-only effect, or another doubt; inactive means no such curve, though single readings can be large; an effect the other way counts as inactive or inconclusive.

Test [1] addresses Voltage-gated inwardly rectifying potassium channel KCNH2 (Homo sapiens) (UniProt Q12809). The test can be described thus: qHTS Assay for Small Molecule Inhibitors of the Human hERG Channel Activity (AID 588834).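 Further: top concentration of the series differs between compounds; lower thallium flux fluorescence means stronger hERG block; nearly all actives have a fitted effect of over 50% in size.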 Summed up:
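hERG block measured as reduced thallium-dye (FluxOR) fluorescence after stimulation buffer addition, read over 2 min. Cells were hERG-BacMam-transduced U2OS exposed to compound ~10 min […]; concentration-response fitted with Hill equation for AC50.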

Test [2] concerns the target DNA dC->dU-editing enzyme APOBEC-3G (Homo sapiens) (UniProt Q9HC16). In words: qHTS for inhibitors of Vif-A3G interactions: Validation (AID 588379). Summed up: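 Yellow fluorescence (Ex 488, Em 500-530) of Vif-coexpressing HeLa A3G-eYFP cells, scanned by Acumen cytometer, reports blocked A3G degradation. Cells plated at 700/well overnight at 37 deg C before compound addition, then a further overnight compound incubation at 37 deg C.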

In test [3] the target is Galactokinase (Homo sapiens) (UniProt P51570). The test can be described thus: qHTS Validation Assay for Inhibitors of Human Galactokinase (GALK) (AID 493189). Summed up: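 Inhibition was measured as remaining ATP, detected by luciferase luminescence after a 1 h room-temperature reaction. Final conditions: 5 nM GALK, 100 uM galactose, 35 uM ATP, pH 8.0 HEPES buffer.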
Test [4] is described as follows: Validation screen for small molecules that induce DNA re-replication in SW480 colon adenocarcinoma cells (AID 504364). Summed up:
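Image-based DNA content read-out: Hoechst stain 40 min, total nuclear fluorescence intensity (ex 405 nm, em 500-530 nm) after 48 h compound exposure of 250 SW480 cells/well at 37 C, 5% CO2, versus DMSO vehicle.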

A short description of test [5]: qHTS for Inhibitors of Cell Surface uPA Generation: Validation Assay (AID 493164).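 Further: RAW 264.7 macrophage cells exposed to compound for 18 h.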 Summed up: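 ATP-Lite luminescence read-out: ATP remains high when uPA activity-dependent LF translocation into the cytoplasm is blocked. RAW 264.7 cells, 18 h compound exposure at 37 C; 7-point titration, 2.45 nM to 38.3 uM final.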
Test [6] deals with Peptidyl-prolyl cis-trans isomerase NIMA-interacting 1 (Homo sapiens) (UniProt Q13526). The test can be described thus: qHTS Validation Assay to Find Inhibitors of Pin1 (AID 504536; active means well fitted inhibition curve with a large enough effect in the polarisation, with a control signal flat, not every such curve was filed as active; the % refers to the polarisation). Summed up:
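Fluorescence polarization competition: compounds (titration) displace HiFluor-488-labeled Pin1-1b peptide from Pin1 (0.3 uM final) in pH 7.5 HEPES buffer with DTT, 10 min at room temperature; %Activity normalized to no-enzyme wells, curves fitted.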

The target in test [7] is Phosphoglycerate kinase, glycosomal (Trypanosoma brucei brucei) (UniProt P07378). The test can be described thus: qHTS Validation Assay to Find Inhibitors of Phosphoglycerate Kinase (AID 504547). Summed up:
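Luminescence end-point (Kinase-Glo Plus, 10 min) after a 60 min room-temperature coupled reaction. GAPDH at 100nM final supplies 1,3-BPG to PGK. Buffer: 100mM TEA pH 7.6, 5mM MgCl2, 0.01% Tween-20. Wells lacking PGK served as controls.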

Test [8] deals with phosphoglycerate mutase (Leishmania major) (UniProt Q4Q090). In words: qHTS Validation Assay to Find Inhibitors of Phosphoglycerate Mutase (AID 504548). Further: series mostly up to about 58 µM. Summed up: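 Luminescent end-point read-out via Kinase-GloPlus after a 10-minute development. Reaction: 1.25nM Leishmania major PGAM with substrate and compound, 45 minutes at room temperature in TEA buffer (pH 7.6) with MgCl2 and Tween-20.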

The nature of test [9]: qHTS for Inhibitors of ATXN expression: Validation (AID 588378). Further: nearly all actives have a fitted effect of over 75% in size. Further: potency means the concentration at half of the fitted maximal effect. Summed up:
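Luciferase luminescence (Bright-Glo) from an ATXN2-FFLuc HEK293 line after 24 h compound exposure at 37 °C, preceded by a CellTiter-Fluor fluorescence viability read. Serial dilutions of a reference ATXN2 inhibitor and a luciferase inhibitor served as controls.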

The nature of test [10]: qHTS for Inhibitors of ATXN expression: Validation of Cytotoxic Assay (AID 588349). Summed up:
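Cytotoxicity counter-screen: ATP-based luminescent viability (CellTiter Glo) after 72 hr exposure of HEK293 cells to a compound titration at 37 degrees C.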

Test [11] concerns the target Luciferin 4-monooxygenase (Photinus pyralis) (UniProt P08659). The test can be described thus: Biochemical firefly luciferase enzyme assay for NPC (AID 624030).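 Further: purified P. pyralis luciferase at 10 nM with luciferin and ATP substrate; series mostly up to about 59 µM; nearly all actives have a fitted effect of over 70% in size.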 Summed up:
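Direct inhibition of firefly luciferase enzyme (10 nM final, 50 mM Tris Acetate) assessed by luminescence within 5 minutes. Percent activity scaled between DMSO and PTC124 positive control, with concentration-effect curves classified by fit quality and response.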

Sequence of Luciferin 4-monooxygenase (Photinus pyralis) (P08659 whole entry, looked up): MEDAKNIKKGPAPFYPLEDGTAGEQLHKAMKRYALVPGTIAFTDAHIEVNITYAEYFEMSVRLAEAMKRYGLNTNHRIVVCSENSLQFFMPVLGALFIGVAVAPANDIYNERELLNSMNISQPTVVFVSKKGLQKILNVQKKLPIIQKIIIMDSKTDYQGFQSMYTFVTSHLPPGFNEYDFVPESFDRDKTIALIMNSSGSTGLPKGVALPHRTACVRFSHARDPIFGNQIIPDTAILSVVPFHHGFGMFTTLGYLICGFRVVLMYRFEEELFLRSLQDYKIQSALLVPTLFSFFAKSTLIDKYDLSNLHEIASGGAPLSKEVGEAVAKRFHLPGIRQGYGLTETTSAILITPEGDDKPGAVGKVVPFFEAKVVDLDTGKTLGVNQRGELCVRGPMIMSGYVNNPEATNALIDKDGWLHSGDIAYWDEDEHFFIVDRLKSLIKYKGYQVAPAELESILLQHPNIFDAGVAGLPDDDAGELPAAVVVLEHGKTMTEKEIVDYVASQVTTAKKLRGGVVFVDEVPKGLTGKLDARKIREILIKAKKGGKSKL
Sequence of DNA dC->dU-editing enzyme APOBEC-3G (Homo sapiens) (Q9HC16 whole entry, looked up): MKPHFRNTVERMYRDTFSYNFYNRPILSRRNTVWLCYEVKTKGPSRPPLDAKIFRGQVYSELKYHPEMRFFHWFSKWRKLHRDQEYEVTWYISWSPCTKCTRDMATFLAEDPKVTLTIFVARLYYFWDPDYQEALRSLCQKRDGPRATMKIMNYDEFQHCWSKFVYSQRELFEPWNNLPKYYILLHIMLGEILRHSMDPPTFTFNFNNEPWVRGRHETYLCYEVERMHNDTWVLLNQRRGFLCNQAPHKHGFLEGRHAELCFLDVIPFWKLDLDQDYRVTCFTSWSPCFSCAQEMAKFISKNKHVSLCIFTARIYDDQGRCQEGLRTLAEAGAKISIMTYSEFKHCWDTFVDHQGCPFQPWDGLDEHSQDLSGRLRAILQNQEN
Sequence of Voltage-gated inwardly rectifying potassium channel KCNH2 (Homo sapiens) (Q12809 whole entry, looked up): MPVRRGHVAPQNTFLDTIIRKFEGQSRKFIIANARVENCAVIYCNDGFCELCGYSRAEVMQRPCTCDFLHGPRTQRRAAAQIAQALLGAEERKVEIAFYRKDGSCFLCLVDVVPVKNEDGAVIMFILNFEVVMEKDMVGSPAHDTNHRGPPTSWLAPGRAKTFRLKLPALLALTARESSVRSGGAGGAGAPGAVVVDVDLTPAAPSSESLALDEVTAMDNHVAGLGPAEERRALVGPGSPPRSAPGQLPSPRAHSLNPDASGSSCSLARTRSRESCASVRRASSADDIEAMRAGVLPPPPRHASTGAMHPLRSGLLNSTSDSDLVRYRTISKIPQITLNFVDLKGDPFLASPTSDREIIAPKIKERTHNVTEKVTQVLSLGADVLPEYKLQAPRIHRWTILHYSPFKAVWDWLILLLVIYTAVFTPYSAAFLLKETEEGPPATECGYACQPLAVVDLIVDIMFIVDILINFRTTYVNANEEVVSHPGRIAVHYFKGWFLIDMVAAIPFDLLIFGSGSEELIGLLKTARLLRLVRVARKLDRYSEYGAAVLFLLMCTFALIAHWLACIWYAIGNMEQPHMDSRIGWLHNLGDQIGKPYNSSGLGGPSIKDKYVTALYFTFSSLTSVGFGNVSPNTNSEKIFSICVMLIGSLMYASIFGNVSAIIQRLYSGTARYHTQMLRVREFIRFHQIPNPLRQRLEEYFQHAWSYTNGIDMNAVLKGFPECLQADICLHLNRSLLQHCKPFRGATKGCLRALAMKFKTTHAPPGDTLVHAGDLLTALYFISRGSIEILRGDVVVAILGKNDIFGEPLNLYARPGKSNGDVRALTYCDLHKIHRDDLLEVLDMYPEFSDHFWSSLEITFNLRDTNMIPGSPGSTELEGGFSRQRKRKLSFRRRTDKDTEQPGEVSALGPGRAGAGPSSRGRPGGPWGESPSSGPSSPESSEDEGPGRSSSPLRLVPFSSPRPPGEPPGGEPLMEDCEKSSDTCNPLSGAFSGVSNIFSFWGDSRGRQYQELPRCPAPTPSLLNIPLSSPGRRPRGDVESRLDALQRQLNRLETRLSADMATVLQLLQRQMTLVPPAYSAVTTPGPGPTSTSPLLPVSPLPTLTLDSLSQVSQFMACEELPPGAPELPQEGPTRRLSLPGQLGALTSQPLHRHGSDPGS
Sequence of phosphoglycerate mutase (Leishmania major) (Q4Q090 1-553): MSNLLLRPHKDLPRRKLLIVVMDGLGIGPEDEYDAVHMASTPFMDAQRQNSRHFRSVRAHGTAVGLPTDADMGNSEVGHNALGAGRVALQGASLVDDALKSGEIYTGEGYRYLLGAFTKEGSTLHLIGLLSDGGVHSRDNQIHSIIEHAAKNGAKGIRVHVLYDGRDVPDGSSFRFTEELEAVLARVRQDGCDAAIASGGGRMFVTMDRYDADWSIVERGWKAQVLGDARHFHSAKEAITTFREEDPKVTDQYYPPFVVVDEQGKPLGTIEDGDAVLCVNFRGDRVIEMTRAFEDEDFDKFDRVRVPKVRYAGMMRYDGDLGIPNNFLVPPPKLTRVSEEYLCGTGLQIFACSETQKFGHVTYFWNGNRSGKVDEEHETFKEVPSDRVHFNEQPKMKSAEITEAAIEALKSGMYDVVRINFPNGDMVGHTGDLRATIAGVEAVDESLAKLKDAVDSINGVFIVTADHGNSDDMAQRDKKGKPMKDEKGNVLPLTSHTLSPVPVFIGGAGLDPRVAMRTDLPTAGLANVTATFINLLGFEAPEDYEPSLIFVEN
Sequence of Phosphoglycerate kinase, glycosomal (Trypanosoma brucei brucei) (P07378 whole entry, looked up): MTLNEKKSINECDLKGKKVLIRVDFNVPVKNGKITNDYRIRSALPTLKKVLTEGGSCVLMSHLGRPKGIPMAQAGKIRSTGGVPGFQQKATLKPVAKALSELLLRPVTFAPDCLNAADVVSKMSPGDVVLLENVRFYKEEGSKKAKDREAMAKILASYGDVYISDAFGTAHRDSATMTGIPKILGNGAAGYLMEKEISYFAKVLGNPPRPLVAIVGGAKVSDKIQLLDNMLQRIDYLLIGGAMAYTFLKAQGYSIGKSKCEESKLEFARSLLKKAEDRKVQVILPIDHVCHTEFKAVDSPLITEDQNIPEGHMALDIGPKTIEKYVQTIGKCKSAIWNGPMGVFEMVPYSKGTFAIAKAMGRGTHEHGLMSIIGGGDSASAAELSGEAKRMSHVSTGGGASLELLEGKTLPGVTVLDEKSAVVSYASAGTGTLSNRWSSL
Sequence of Peptidyl-prolyl cis-trans isomerase NIMA-interacting 1 (Homo sapiens) (Q13526 whole entry, looked up): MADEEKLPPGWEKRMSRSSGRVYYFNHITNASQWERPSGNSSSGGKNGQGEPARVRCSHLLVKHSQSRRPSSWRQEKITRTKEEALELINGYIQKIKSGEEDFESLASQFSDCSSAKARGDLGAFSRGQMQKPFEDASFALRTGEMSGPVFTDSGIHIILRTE
Sequence of Galactokinase (Homo sapiens) (P51570 whole entry, looked up): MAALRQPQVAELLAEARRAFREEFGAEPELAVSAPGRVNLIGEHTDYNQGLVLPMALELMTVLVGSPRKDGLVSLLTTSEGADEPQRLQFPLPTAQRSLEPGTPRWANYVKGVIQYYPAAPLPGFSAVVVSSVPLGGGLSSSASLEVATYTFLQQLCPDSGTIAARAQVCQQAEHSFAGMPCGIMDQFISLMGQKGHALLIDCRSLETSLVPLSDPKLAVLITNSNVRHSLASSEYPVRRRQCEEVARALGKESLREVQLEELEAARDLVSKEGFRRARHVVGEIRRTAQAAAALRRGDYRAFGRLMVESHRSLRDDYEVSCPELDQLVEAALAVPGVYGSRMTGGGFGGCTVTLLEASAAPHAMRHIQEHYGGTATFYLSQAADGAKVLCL

For `COc1ccc(-c2nc3ccc(C4=NNC(=O)CC4C)cc3[nH]2)cc1` (configuration not stated), the Potency entry in [1] was “inactive”.
For the compound `Cc1cc(NC(=O)Nc2ccc(N(C)C)cc2)c2cc(F)cc(F)c2n1`, the compound was called inactive in [2].
Take `CCNC(=O)[C@H]1O[C@@H](n2cnc3c(N)nc(NCCc4ccc(CCC(=O)O)cc4)nc32)[C@H](O)[C@H]1O`: the outcome in [3] and in [4] was inactive. Also, the Potency entry in test [1] is “inactive”.
As for `CCCCC(C=O)NC(=O)C(CC(C)C)NC(=O)OCc1ccccc1` (configuration not stated), in test [2], the outcome was inactive.
Still for that read-out and setting: for `O=c1cc(-c2ccc(O)c(O)c2)oc2cc(O)cc(O)c12` the value was “inactive”.
Regarding `C=CCc1cccc(C=NNC(=O)CN2CCN(Cc3ccccc3)CC2)c1O`, the outcome in [5], in test [6], in test [7] and in test [8] was inactive. In addition, the Potency in [9] is 3.55 µM (active).
With `Nc1ccn([C@@H]2O[C@H](CO)[C@@H](O)[C@H]2O)c(=O)n1`, the compound was called inactive in test [2].
In the case of `C[C@H]1O[C@@H](n2cc(F)c(=O)[nH]c2=O)[C@H](O)[C@H]1O`, the outcome in test [5], in test [6], in [7], in [8] and in [10] was inactive. For the same compound, the Potency result in test [9] is “inactive”.
In the case of `Cc1ccc(NC(=O)c2cccc(N(C)C)c2)cc1NC(=O)c1ccc(O)cc1`, the call in test [2] was inactive.
Regarding `NCC1CCC(C(=O)O)CC1` (configuration not stated), the Potency result in test [1] is “inactive”. Also, in test [11], the call was inactive.
For the compound `CS(=O)(=O)c1ccc(C2=C(c3ccccc3)C(=O)OC2)cc1`, in test [1], the Potency entry was “inactive”. Further, the compound was classed as inactive in test [11].
As for `NS(=O)(=O)c1cc(Cl)c(Cl)c(S(N)(=O)=O)c1`, the Potency entry in [1] was “inactive”. Besides, the outcome in test [11] was inactive.
For the compound `COc1nccc(-c2c(-c3ccc(F)cc3)ncn2C2CCC(O)CC2)n1` (configuration not stated), the result in test [2] was inactive.
With `N#CC(c1ccc(Cl)cc1)c1c(Cl)cc(-n2ncc(=O)[nH]c2=O)cc1Cl` (configuration not stated), the Potency result in [1] was “inactive”.
For the compound `COc1ccc(CCN(C)CCCOc2ccc(S(=O)(=O)c3[nH]c4ccccc4c3C(C)C)cc2)cc1OC`, the outcome in [2] was inactive.
On the same count and under the same terms, the same measure for `CC1C(=O)OC2C(O)C34C5CC(C(C)(C)C)C36C(OC(=O)C6O)OC4(C(=O)O5)C12O` (configuration not stated): “inactive”.
As to `N#Cc1c(N(CC(=O)O)CC(=O)O)sc(C(=O)O)c1CC(=O)O`, in test [1], the Potency result is “inactive”. Besides, the compound was classed as inactive in [11].
